Among the data in PubChem BioAssay AID449762 (Southern Research Specialized Biocontainment Screening …, 2010) are inhibition values, retold here.

The whole screen tested about 330,000 compounds, of which about 1,900 (0.58%) were called active. About 4% were inconclusive and are not listed. No stated cut-off is given here; in the data, inconclusive means inhibition above about 70% without an active follow-up result; inactive means below that. Only a sample is shown. Results with a measured potency or affinity are listed apart.

The test can be described thus: M. tuberculosis growth inhibition, HTS (AID 449762).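 Further: bacterial growth assessed after seven days of incubation.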 The following applies: M. tuberculosis H37Rv growth inhibition, 7H9 media; at 25 µM; active compounds read high.
In the case of `O=C(NCc1ccccn1)C(=O)Nc1cc2c3c(c1)CC(=O)N3CCC2`, the inhibition was 5.14% (inactive). As to `COc1cccc(C(=O)OCC(=O)c2ccc(Br)s2)c1`, the inhibition was -2.52% (inactive). For `COc1ccc(C(=O)OCC(=O)c2cc(OC)ccc2OC)c(OC)c1` the value was -2.93% (inactive).

With `CSc1nc2nc(-c3ccc(F)cc3)c(CCN3CCN(C)CC3)cn2n1`, the inhibition is -4.6% (inactive). For the compound `OCCNc1nc(NCc2ccccc2)c2ccccc2n1`, the inhibition was 5.73% (inactive). Regarding `CNc1nc(NCc2ccccc2)c2ccccc2n1`, the inhibition is 16.5% (inactive).

Take `CC1(/[N+]([O-])=C/c2ccc(Cl)cc2Cl)CCCCC1=O` (stereo unspecified): the inhibition is 3.79% (inactive).

Take `O=C(Cn1c(CO)nc2ccccc21)NC1CCCCCC1`: the inhibition was -4.47% (inactive). As to `COCCN(C(=O)c1csnn1)C(C(=O)NC1CCCC1)c1ccccc1F` (stereo unspecified), the inhibition was -6.7% (inactive). As for `COc1cc(OC)nc(-n2ncc(OC)c(Br)c2=O)n1`, the inhibition was -1.81% (inactive). On to `COC(=O)c1cnn(-c2nc(OC)cc(OC)n2)c1C`, for which the inhibition is 5.96% (inactive). For the compound `CSc1ccc(CN2C(=O)NC3(CCCCCCC3)C2=O)cc1`, the inhibition was 3.48% (inactive). `COc1cc2c(cc1O)CCN(C(=O)CSc1nncn1C)[C@@H]2C`: the inhibition is -6.62% (inactive).

On to `O=C(NCc1cccc(Br)c1)C1CC(c2ccccc2C(F)(F)F)=NO1` (stereo unspecified), for which the inhibition is 1.36% (inactive). On to `COC(=O)CCCCC1SCC(NC(=O)c2ccccc2)C1Cl` (stereo unspecified), for which the inhibition is -3.83% (inactive). Regarding `COC(=O)CCCCC1SCC(NC(=O)c2ccccc2)C1OC(C)=O` (stereo unspecified), the inhibition is 4.8% (inactive). As to `COC(=O)c1cc(C#N)c(N2CCN(C)CC2)nc1C`, the inhibition is -0.25% (inactive). For `O=C(COc1ccccc1)NCC(=O)N1CCCCCC1` the value was -3.96% (inactive); for `CCn1cc(Cl)c(C(=O)N2N=C(c3ccc4ccccc4c3)CC2c2ccccc2O)n1` (stereo unspecified), 0.64% (inactive). For the compound `CCn1cc([N+](=O)[O-])c(C(=O)N2N=C(c3ccc(O)c(OC)c3)CC2c2ccccc2O)n1` (stereo unspecified), the inhibition is -14.8% (inactive).

As for `CC1CCN(C(=O)c2ncn(Cc3ccccc3)c2C(=O)N2CCC(C)CC2)CC1`, the inhibition was 5.23% (inactive).

Take `COc1ccccc1NC(=O)c1ccc(S(=O)(=O)N(C)C)cc1`: the inhibition was -13.6% (inactive). Turning to `COc1ccccc1OCCNC(=O)c1ccc(S(=O)(=O)N(C)C)cc1`, the inhibition was -2.93% (inactive).

`CC(C)CC(=O)NC(=S)Nc1ccccc1F`: the inhibition was -4.61% (inactive). `O=C(Nc1ccnc(-c2ccncc2)n1)c1ccc(Cl)cc1`: the inhibition was 11.3% (inactive). On to `CN(CCOc1ccc(Cl)cc1)C(=O)CN1C(=O)NC2(CCCCC2)C1=O`, for which the inhibition was -0.72% (inactive).

Turning to `COc1ccc(OC)c(NC(=O)C2CCN(Cc3cnn(-c4ccccc4)c3-n3cccc3)CC2)c1`, the inhibition is 61.3% (inactive).

On to `COc1ccc(NC(=O)C2CCN(Cc3cnn(-c4ccccc4)c3-n3cccc3)CC2)cc1OC`, for which the inhibition is -3.38% (inactive). With `c1ccc(Nc2nc(N3CCCC3)nc(N3CCCC3)n2)cc1`, the inhibition was 17.2% (inactive).

Take `c1ccc(Nc2nc(N3CCCCC3)nc(N3CCCCC3)n2)cc1`: the inhibition is 4.61% (inactive). `O=C(CSc1nc2ccccc2o1)N1CCOCC1`: the inhibition is -2.89% (inactive). Regarding `Cc1c(NC(=O)C(c2ccccc2)c2ccccc2)cccc1C(=O)O`, the inhibition is 0.47% (inactive). For `O=C(NC1CCCC1)C(c1ccc(F)cc1)N(Cc1ccc(F)cc1)C(=O)CCl` (stereo unspecified), the inhibition is 0.54% (inactive). `CCOC(=O)c1c(CC(C)C)csc1NC(=O)C(C)C`: the inhibition was 1.18% (inactive).

In the case of `CCOC(=O)c1c(CC(C)C)csc1NC(C)=O`, the inhibition was -1.62% (inactive). On to `Cc1cccc(NC(=O)c2ccc(S(=O)(=O)N3CCCCC3C)cc2)n1` (stereo unspecified), for which the inhibition was 8.6% (inactive). With `O=c1[nH]c2ccccc2nc1/C=C(\O)C1CC1`, the inhibition is -0.58% (inactive).

For the compound `O=C(C1CCN(S(=O)(=O)c2cccc3cccnc23)CC1)N1CCN(C2CCCC2)CC1`, the inhibition is -2.61% (inactive).

In the case of `CC(NCc1ccc(N(C)C)cc1)C1CC2CCC1C2` (stereo unspecified), the inhibition was 0.02% (inactive).

In the case of `c1cc(CNC2C3CC4CC(C3)CC2C4)ccn1` (stereo unspecified), the inhibition is 10.3% (inactive). For the compound `CNC(=O)c1ccc(NC(=O)Nc2ccccc2)cc1`, the inhibition is -1.42% (inactive).

On to `Cc1occc1-c1nnc(SCC(=O)Nc2ccccn2)o1`, for which the inhibition was 36.7% (inactive).

On to `Cc1occc1-c1nnc(SCC(=O)NCCc2ccccc2)n1Cc1ccccc1`, for which the inhibition was 1.99% (inactive). For `CC(C)(C)c1ccc(-c2nnc(SCC(=O)NC3CCS(=O)(=O)C3)n2N)cc1` (stereo unspecified), the inhibition was 1.59% (inactive).

In the case of `COc1cc(CC(=O)OCC(=O)Nc2ccc3c(c2)OCO3)cc(OC)c1OC`, the inhibition was 0.09% (inactive).

Consider `COc1ccc(C2=NOC(Cn3nc(C(=O)O)cc3-c3ccccc3)C2)cc1` (stereo unspecified), for which the inhibition was -10.9% (inactive). As for `O=C(Cn1ccc2ccccc2c1=O)NCCC(=O)N1CCN(c2ccccc2)CC1`, the figure is 2.9% (inactive).

As to `O=C(CSc1nc(=O)n(CCCN2CCOCC2)c2c1CCCC2)Nc1ccc(F)cc1`, the inhibition is -5.62% (inactive). Turning to `Cc1cccc(C)c1NC(=O)N1CCCCCCC1`, the inhibition was -5.98% (inactive). For `C#CCOCCOCCOCCNc1nc(N2CCN(C(=O)CCCCCCCCCCNC(=O)[C@H](CCCCN)n3cc(CCO)nn3)CC2)nc(N2CCN(C(=O)CCCCCCCCCCNC(=O)[C@H](CCCCN)n3cc(CCCC(=O)O)nn3)CC2)n1` the value was 24.8% (inactive). For the compound `C#CCOCCOCCOCCNc1nc(N2CCN(C(=O)CCCCCCCCCCNC(=O)[C@H](CCCCN)n3cc(CCCC(=O)O)nn3)CC2)nc(N2CCN(C(=O)CCCCCCCCCCNC(=O)[C@H](CCCCN)n3cc(CCCC(=O)O)nn3)CC2)n1`, the inhibition was -1.93% (inactive). Consider `CC(C)CNC(=O)COC(=O)C1c2ccccc2Oc2ccccc21`, for which the inhibition is 9.4% (inactive).

Turning to `N#CCC(=O)Nc1ccc(C(=O)OCC(=O)c2ccc3c(c2)OCCO3)cc1`, the inhibition is -4.26% (inactive).

With `CCC(C(=O)Nc1ccc(OC)c(Cl)c1)c1ccccc1` (stereo unspecified), the inhibition is -3.28% (inactive). As for `O=C(CSc1ccc(-c2cccnc2)nn1)Nc1ccc(Br)cc1`, the inhibition was -0.4% (inactive). Consider `Cc1nonc1OCCNCCNc1ccc([N+](=O)[O-])cc1Cl`, for which the inhibition was 10.9% (inactive). With `COc1ccc(NC(=O)CN2CCN(CC(=O)Nc3ccc4c(c3)OCO4)CC2)cc1`, the inhibition was -4.59% (inactive).

With `COc1ccccc1NC(=O)CN1CCN(CC(=O)Nc2ccc(OC)c(OC)c2)CC1`, the inhibition was -1.32% (inactive). Regarding `CCOC(=O)c1c(C=O)c2ccccc2n1Cc1ccccc1F`, the inhibition is 0.55% (inactive). Regarding `N#CC1=C(N)Oc2n[nH]c(-c3cccs3)c2C1c1ccccc1C(=O)O` (stereo unspecified), the inhibition is -1.81% (inactive).

On to `CCN(CC)C(=O)CC(c1ccc(OC)cc1)c1c(O)cc(OC)cc1OC` (stereo unspecified), for which the inhibition is -3.84% (inactive).

Take `CCN(C(=O)COC(=O)c1[nH]c(=O)[nH]c(=O)c1N)c1ccccc1`: the inhibition was -1.59% (inactive). For `C(=N\Nc1nc(Nc2ccccc2)nc(Nc2ccccc2)n1)/c1ccncc1`, the inhibition was 0.63% (inactive).

Consider `C(=N\Nc1nc(Nc2ccccc2)nc(Nc2ccccc2)n1)/c1cccnc1`, for which the inhibition is 11.1% (inactive). As for `CC(=O)c1c(O)cc(C)n(-c2ccc(F)cc2)c1=O`, the figure is -1.89% (inactive); as for `Cc1ccccc1NC(=S)N1CCCC(c2nc3ccccc3[nH]2)C1` (stereo unspecified), 0% (inactive).

Consider `Cc1[nH][nH]c(=O)c1N=Nc1ccccc1Cl`, for which the inhibition was -0.87% (inactive). As to `Cc1[nH]n(S(=O)(=O)c2ccccc2)c(=O)c1N=Nc1cccc(Cl)c1`, the inhibition is 0.21% (inactive). For `COc1cccc(CNC(=O)Cn2ccc([N+](=O)[O-])n2)c1` the value was -0.85% (inactive). For the compound `CCC(=O)Nc1ccc2c(c1)nc(CCNC(=O)c1ccco1)n2C`, the inhibition was 2.89% (inactive). In the case of `CS(=O)(=O)c1ccc2nc(NC(=O)c3ccc(NS(=O)(=O)c4ccc(F)c(F)c4)cc3)sc2c1`, the inhibition is -0.5% (inactive). As to `CS(=O)(=O)c1ccc2nc(NC(=O)c3cccc(NS(=O)(=O)c4ccc(F)c(F)c4)c3)sc2c1`, the inhibition was 60.6% (inactive). With `CCN(CC)S(=O)(=O)c1ccc(N2CCOCC2)c(NS(=O)(=O)c2ccc(C(C)C)cc2)c1`, the inhibition is -4.72% (inactive). As to `Cc1ccc([C@@H]2CC=C(C(=O)O)[C@H](c3ccc(F)cc3)N2S(=O)(=O)c2ccccc2C)cc1`, the inhibition was 0.59% (inactive). As for `O=C1CCCC(=O)N1c1ccc(F)cc1`, the figure is -3.22% (inactive); as for `CCCCN1C(=O)c2ccc(C(=O)Nc3cccnc3)cc2C1=O`, 48.5% (inactive).

Regarding `CC1=C(/C=C/C(C)=C/C=C/C(C)=C/C(=O)O)C(C)(C)CCC1`, the inhibition is 26.5% (inactive). Turning to `CC1=C(/C=C/C(C)=C/C=C/C(C)=C\C(=O)O)C(C)(C)CCC1`, the inhibition was 69.3% (inactive).

On to `N#Cc1ccc(C23CC4CC(CC(C4)C2)C3)[nH]c1=O`, for which the inhibition was 12.1% (inactive). As to `O=c1cc(C23CC4CC(CC(C4)C2)C3)[nH][nH]1`, the inhibition is 4.36% (inactive). For `Cc1cnc(CN(C)C(=O)CC2C(=O)NCCN2CCCc2ccccc2)[nH]1` (stereo unspecified), the inhibition was -8.51% (inactive). As for `Cc1nn(C(C)C(=O)NCc2ccccc2F)c(=O)c2nn(-c3ccccc3)c(C)c12` (stereo unspecified), the figure is 0.01% (inactive). Consider `CCN1C(=O)[C@H]2[C@@H](c3ccc(-c4ccc(Cl)c(Cl)c4)cc3)N[C@@](Cc3ccccc3)(C(=O)OC)[C@H]2C1=O`, for which the inhibition is 4.89% (inactive). Regarding `COc1ccccc1N1CCN(CC(=O)Nc2nccs2)CC1`, the inhibition was 6.27% (inactive). For `Cc1ccccc1N1CCN(CC(=O)Nc2nccs2)CC1`, the inhibition is 6.57% (inactive). Take `O=C(CC(=O)NC1CCCCC1)N/N=C/c1ccccc1F`: the inhibition was 7.41% (inactive). For the compound `CCOC(=O)CNC(=O)c1cnc(Nc2ccccc2OC)c2ccccc12`, the inhibition is 2.72% (inactive). As for `O=C(O)Cc1c(-c2ccccc2Cl)c2cc(Br)ccc2[nH]c1=O`, the figure is 0.9% (inactive); as for `O=C(NNc1nc(-c2ccc(F)cc2)cs1)c1ccccc1`, 1.95% (inactive).

On to `N#Cc1ccc(-c2csc(NNC(=O)c3ccccc3)n2)cc1`, for which the inhibition is 1.66% (inactive). As for `Cc1cc(C)c(C#N)c(SCCS(=O)(=O)c2ccc(C(C)(C)C)cc2)n1`, the figure is 1.43% (inactive).

The term inhibition denotes the change of the read-out against control, counted positive when it falls.
